In PubChem BioAssay (NCI):
The panel holds about 83,000 compounds, 20% with a hit somewhere; the sample as a whole holds those more often.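 Values shown are percent growth following 48 h exposure of cells in 96-well plates to a single concentration of compound; below 10 was considered active.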 A number with no mark means an inactive call. Activity calls are given as the source filed them.

Legend:
Test in all cases: NCI-60 one-dose screen, 48 h (100 = growth as untreated, 0 = no growth, -100 = all killed)
DU-145 prostate = conditions: 10 µM
K-562 leukemia = conditions: 10 µM
MALME-3M melanoma = conditions: 10 µM
MDA-MB-231 breast = conditions: 10 µM
RXF 393 renal = conditions: 10 µM
SF-268 CNS = conditions: 10 µM
SF-295 CNS = conditions: 10 µM
SF-539 CNS = conditions: 10 µM
UACC-257 melanoma = conditions: 10 µM
HCT-15 colon = conditions: 10 µM
HT29 colon = conditions: 10 µM
SNB-75 CNS = conditions: 10 µM
SNB-19 CNS = conditions: 10 µM
U251 CNS = conditions: 10 µM
PC-3 prostate = conditions: 10 µM
SK-MEL-5 melanoma = conditions: 10 µM
UACC-62 melanoma = conditions: 10 µM unless noted
LOX IMVI melanoma = conditions: 10 µM
SK-MEL-28 melanoma = conditions: 10 µM
M14 melanoma = conditions: 10 µM

Compound | growth (DU-145 prostate) | growth (K-562 leukemia) | growth (MALME-3M melanoma) | growth (MDA-MB-231 breast) | growth (RXF 393 renal) [%] | growth (SF-268 CNS) [%] | growth (SF-295 CNS) | growth (SF-539 CNS) | growth (UACC-257 melanoma) | growth (HCT-15 colon) | growth (HT29 colon) [%] | growth (SNB-75 CNS) [%] | growth (SNB-19 CNS) [%] | growth (U251 CNS) | growth (PC-3 prostate) | growth (SK-MEL-5 melanoma) | growth (UACC-62 melanoma) | growth (LOX IMVI melanoma) | growth (SK-MEL-28 melanoma) [%] | growth (M14 melanoma) [%]
CC(C)CCOC(=O)c1ccccc1 | 108% | 102% | 96.9% | 104% | 119 | 102 | 100% | 98.8% | 101% | 111% | 108 | 95.6 | 105 | 97.5% | 97.9% | 105% | 104% | 101% | 103 | –
Cc1ccc(C(=O)c2ccccc2)c(C)c1 | 104% | 125% | 120% | 97.8% | 116 | 102 | 136% | 98.9% | 112% | 105% | 101 | 84.4 | 111 | 110% | 98.3% | 107% | 102% | 93.7% | 109 | –
OCCN1CCOCC1 | 124% | 114% | 114% | 113% | 119 | 117 | 110% | 111% | 99.7% | 96.3% | 110 | 90.4 | 102 | 108% | 109% | 103% | 103% | 105% | 105 | –
Nc1ncnc2[nH]ncc12 | 2.47% (active) | 13% | 21.3% | 5.28% (active) | 14.9 | 29.9 | 21% | 35.6% | 16.3% | 5.92% (active) | 12.3 | 33.3 | 71.3 | 42.8% | 7.63% (active) | 15% | -15.9% (active) | 1.37% (active) | 28.5 | –
CC1(C)N=C(N)N=C(N)N1c1cccc(Br)c1 | 53.4% | 23.2% | 68.9% | 77.6% | 66.8 | 37.2 | -8.36% (active) | 16.2% | 56% | 32.4% | 28.4 | 58.6 | 44.9 | 32.9% | 38.5% | 26.7% | 30.2% | 20.2% | 72.5 | –
CC(=O)OCCC(C)CCC=C(C)C (stereo not drawn) | 107% | 98.5% | 114% | 98.1% | 116 | 97.2 | 106% | 99.1% | 106% | 92.5% | 105 | 95.9 | 103 | 102% | 92.3% | 101% | 97.8% | 103% | 113 | –
COc1ccccc1NC(=O)c1cc2cc(Br)ccc2cc1O | 27% | 7.54% (active) | -1.45% (active) | 3.51% (active) | 39 | 17.8 | 11.3% | 0.0916% (active) | -21% (active) | 7.97% (active) | 72.8 | 12.4 | 27.3 | 8.67% (active) | -35.3% (active) | -74.6% (active) | 24.3% | 3.26% (active) | 34.6 | –
O=C(Nc1cccc(NC(=O)Nc2cc(C(F)(F)F)ccc2Cl)c1)Nc1cc(C(F)(F)F)ccc1Cl | 30.8% | 16.3% | 2.44% (active) | 1.95% (active) | 32 | 48.5 | -23.9% (active) | 34% | -4.1% (active) | 20.3% | 12.4 | 16.1 | 36.2 | -17.2% (active) | 1.7% (active) | 29.4% | 19.5% | 10.2% | 34.4 | –
CCOC(=O)C(CCC(C)C)C(=O)OCC | 107% | 103% | 108% | 109% | 110 | 92.5 | 102% | 107% | 97.5% | 104% | 94.4 | 94.6 | 109 | 101% | 107% | 102% | 101% | 115% | 107 | –
CCC(C)(C)C1CCC(O)CC1 (stereo not drawn) | 107% | 110% | 96.4% | 94.9% | 109 | 101 | 114% | 104% | 99.8% | 88.9% | 97.5 | 100 | 100 | 107% | 99.2% | 97.8% | 98.2% | 91.1% | 114 | –
O=c1[nH]c(O)c(/C=C2/C=Nc3ccccc32)[nH]1 | 99.3% | 86.1% | 125% | 89.6% | 103 | 82.1 | 125% | 91.5% | 101% | 81.2% | 95.3 | 77.4 | 104 | 103% | 83.4% | 91.2% | 95.7% | 96.6% | 111 | –
O=[N+]([O-])c1ccc(-c2ncc(-c3ccc(Br)cc3)o2)cc1 | 112% | 97.3% | 125% | 119% | 106 | 107 | 98.3% | 101% | 74.1% | 96.5% | 98.3 | 122 | 99.9 | 95.8% | 89.8% | 89.4% | 93.3% | 104% | 114 | –
CC(=O)OC(OC(C)=O)C1CCCO1 (stereo not drawn) | 112% | 135% | 112% | 91.8% | 115 | 97.8 | 112% | 100% | 98% | 104% | 106 | 90.2 | 109 | 105% | 95.5% | 104% | 95.2% | 89.7% | 97 | –
C/C(=N\NC(=O)c1ccccc1N)c1ccccc1O | 45.6% | 34% | 50% | 44.7% | 74.9 | 39.3 | 12.8% | 32.5% | – | – | 37 | 83 | 56.6 | – | 50.3% | 60.5% | 32% | 36.7% | – | 38.9
CC(CN1CCCCC1)NC(=O)c1scnc1-c1ccccc1 (stereo not drawn) | 116% | 113% | 106% | 114% | 101 | 115 | 79% | 114% | – | 103% | 94.2 | 86.1 | 107 | – | 92.9% | 101% | 107% | 95.2% | 107 | 101
O=C(Cc1ccc(OCc2ccccc2)cc1)NCc1ccc2c(c1)OCO2 | 84.6% | 27.6% | 46.6% | 82.8% | 105 | 68.9 | -16.6% (active) | 93.7% | – | – | 27.4 | 91.8 | 85.7 | – | 64.6% | 95.8% | 61.8% | 50% | 74.7 | 61.9
O=C(OCC(O)C1OC(c2ccccc2)OC(COC(=O)c2ccccc2)C1O)c1ccccc1 (stereo not drawn) | 118% | 101% | 105% | 107% | 96.3 | 110 | 77.3% | 103% | – | 96.6% | 103 | 77.4 | 94.2 | – | 83.5% | 97.1% | – | 108% | 104 | 110
CC[N+](C)(CC)CCO | 112% | 99.6% | 103% | 98.6% | 88.5 | 112 | 99.5% | 108% | – | 97.8% | 103 | 108 | 97.7 | – | 102% | 101% | 102% | 101% | 110 | 104
